Consider one molecule from PubChem BioAssay (EPA / NIEHS).

Details in all cases: mRNA level, 48 h; actives raise or lower the signal
Read-out in one experiment: BCL2L11 (gene 10018)
Put plainly: LTEA_HepaRG_BCL2L11: Life Technologies and Expression Analysis (LTEA) Assay for Bcl-2 (BCL2L11) gene using HepaRG (AID 2283473). Put shortly: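 Differentiated human HepaRG cells were exposed 48 h in serum-free induction medium to eight half-log concentrations up to 100 uM in 0.5% DMSO, in duplicate. BCL2L11 mRNA was quantified by TaqMan qRT-PCR, normalized to ACTB, GAPDH and POLR2A; induction or repression fitted versus DMSO.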

Read-out in experiment [1]: Apolipoprotein A-V (APOA5) gene, APOA5 (gene 116519)
The experiment is described as follows: LTEA_HepaRG_APOA5: Life Technologies and Expression Analysis (LTEA) Assay for Apolipoprotein A-V (APOA5) gene using HepaRG (AID 2283474). A digest of the protocol: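 Differentiated HepaRG cells in serum-free induction medium, exposed 48 h in duplicate to eight half-log concentrations topping at 100 uM (0.5% DMSO). APOA5 mRNA by Fluidigm TaqMan qRT-PCR, normalized to ACTB, GAPDH and POLR2A; bidirectional fit versus DMSO.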

Read-out in experiment [2]: Apoptosis regulator Bcl-2 (Homo sapiens) (UniProt P10415)
The experiment is described as follows: LTEA_HepaRG_BCL2: Life Technologies and Expression Analysis (LTEA) Assay for Bcl-2 gene using HepaRG (AID 2283475). Put shortly: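 qRT-PCR read-out (Fluidigm TaqMan) of BCL2 transcript, normalised to three housekeeping genes, after 48 h chemical exposure of HepaRG cells; 8-point half-log series, top 100 uM, 0.5% DMSO vehicle. Gain or loss of signal fitted relative to DMSO baseline.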

Read-out in experiment [3]: Bcl-2 (BID) gene, BID (gene 637)
Put plainly: LTEA_HepaRG_BID: Life Technologies and Expression Analysis (LTEA) Assay for Bcl-2 (BID) gene using HepaRG (AID 2283476). Put shortly:
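HepaRG, 48 h exposure, 8-pt half-log series, top 100 uM, 0.5% DMSO vehicle, duplicates. Readout: BID mRNA by TaqMan qRT-PCR; housekeeping-normalized; bidirectional curve fit vs DMSO baseline.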

Read-out in another experiment: Caspase-3 (Homo sapiens) (UniProt P42574)
The experiment is described as follows: LTEA_HepaRG_CASP3: Life Technologies and Expression Analysis (LTEA) Assay for cysteine-aspartic acid protease (CASP3) using HepaRG (AID 2283477). A digest of the protocol:
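Differentiated HepaRG cells, plated 48 h, were treated in duplicate in serum-free induction medium for 48 h with eight half-log concentrations up to 100 uM in 0.5% DMSO. CASP3 mRNA measured by qRT-PCR, normalized to ACTB, GAPDH, POLR2A.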

Read-out in experiment [4]: Cytochrome P450 (CYP24A1), CYP24A1 (gene 1591)
The experiment is described as follows: LTEA_HepaRG_CYP24A1: Life Technologies and Expression Analysis (LTEA) Assay for Cytochrome P450 (CYP24A1) using HepaRG (AID 2283478). Put shortly:
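HepaRG cells plated 48 h, then exposed in duplicate in serum-free induction medium for 48 h to 8-point half-log series from 100 uM in 0.5% DMSO. CYP24A1 mRNA by Fluidigm qRT-PCR, normalized to ACTB, GAPDH, POLR2A; bidirectional fit versus DMSO.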

Read-out in experiment [5]: Cytochrome P450 (CYP1A2), CYP1A2 (gene 1544)
The experiment is described as follows: LTEA_HepaRG_CYP1A2: Life Technologies and Expression Analysis (LTEA) Assay for Cytochrome P450 (CYP1A2) using HepaRG (AID 2283479). A digest of the protocol: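 Differentiated human HepaRG cells in serum-free induction medium exposed 48 hours in duplicate to 8 half-log concentrations from 100 uM, 0.5% DMSO. CYP1A2 mRNA quantified by qRT-PCR, normalized to ACTB, GAPDH and POLR2A; bidirectional fitting versus DMSO.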

Read-out in experiment [6]: cysteine-aspartic acid protease (CASP8), CASP8 (gene 841)
The experiment is described as follows: LTEA_HepaRG_CASP8: Life Technologies and Expression Analysis (LTEA) Assay for cysteine-aspartic acid protease (CASP8) using HepaRG (AID 2283480). A digest of the protocol: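 CASP8 transcript measured by TaqMan qRT-PCR with ACTB/GAPDH/POLR2A normalization, after 48 h chemical exposure of HepaRG cells in serum-free induction medium. Eight concentrations, top 100 uM, half-log steps, 0.5% DMSO vehicle; fits in both directions versus DMSO.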

Read-out in experiment [7]: Cytochrome P450 (CYP2B6), CYP2B6 (gene 1555)
The experiment is described as follows: LTEA_HepaRG_CYP2B6: Life Technologies and Expression Analysis (LTEA) Assay for Cytochrome P450 (CYP2B6) using HepaRG (AID 2283481). Put shortly: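 Differentiated human HepaRG cells in serum-free induction medium, dosed in duplicate for 48 h over 8 half-log concentrations topping at 100 uM (0.5% DMSO). CYP2B6 mRNA measured by TaqMan qRT-PCR, normalized to ACTB, GAPDH, POLR2A; bidirectional fit versus DMSO.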

Read-out in experiment [8]: Cytochrome P450 2C19 (Homo sapiens) (UniProt P33261)
Put plainly: LTEA_HepaRG_CYP2C19: Life Technologies and Expression Analysis (LTEA) Assay for CYP2C19 using HepaRG (AID 2283482). Put shortly: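 Differentiated HepaRG cells in serum-free induction medium exposed 48 h in duplicate, 8 concentrations from 100 uM by half-log steps in 0.5% DMSO. CYP2C19 mRNA measured by TaqMan qRT-PCR, normalized to ACTB, GAPDH, POLR2A. Bidirectional fit versus DMSO.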

Read-out in the next experiment: CYP2C8 (gene 1558)
The experiment is described as follows: LTEA_HepaRG_CYP2C8: Life Technologies and Expression Analysis (LTEA) Assay for CYP2C8 using HepaRG (AID 2283483). A digest of the protocol:
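CYP2C8 expression measured by TaqMan qRT-PCR and normalized to three housekeeping genes. HepaRG cultures were treated for 48 h with an eight-point half-log series topping at 100 uM, vehicle 0.5% DMSO, duplicates; fitted both directions against DMSO.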

Read-out in the next experiment: CYP2C9 (gene 1559)
Put plainly: LTEA_HepaRG_CYP2C9: Life Technologies and Expression Analysis (LTEA) Assay for CYP2C9 using HepaRG (AID 2283484). Put shortly:
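CYP2C9 transcript level, quantified by TaqMan qRT-PCR against three housekeeping genes, was fitted bidirectionally relative to 0.5% DMSO. HepaRG cultures were treated 48 h, in duplicate, at eight half-log concentrations topping at 100 uM.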

Read-out in another experiment: CYP2E1 (gene 1571)
The experiment is described as follows: LTEA_HepaRG_CYP2E1: Life Technologies and Expression Analysis (LTEA) Assay for CYP2E1 using HepaRG (AID 2283485). Put shortly:
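CYP2E1 transcript was measured by TaqMan qRT-PCR in human HepaRG cultures after 48 h chemical exposure (top 100 uM, half-log steps, 0.5% DMSO vehicle). Housekeeping-gene normalization; gain or loss fitted relative to DMSO baseline.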

Read-out in the next experiment: CYP4A11 (gene 1579)
The experiment is described as follows: LTEA_HepaRG_CYP4A11: Life Technologies and Expression Analysis (LTEA) Assay for CYP4A11 using HepaRG (AID 2283486). Put shortly:
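Differentiated HepaRG cells, 48 h after plating, exposed in duplicate for 48 h to 8 half-log concentrations up to 100 uM in 0.5% DMSO in serum-free induction medium. CYP4A11 mRNA measured by TaqMan qRT-PCR, normalized to ACTB, GAPDH and POLR2A.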

Read-out in experiment [9]: Cytochrome P450 3A4 (Homo sapiens) (UniProt P08684)
Put plainly: LTEA_HepaRG_CYP3A4: Life Technologies and Expression Analysis (LTEA) Assay for CYP3A4 using HepaRG (AID 2283487). A digest of the protocol:
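CYP3A4 transcript measured by TaqMan qRT-PCR and normalized to three housekeeping genes after 48 h chemical exposure of human HepaRG cells. Top concentration 100 uM, half-log steps, 0.5% DMSO vehicle; gain or loss fitted against DMSO baseline.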

Read-out in experiment [10]: DNA damage-inducible transcript 3 (DDIT3), DDIT3 (gene 1649)
Put plainly: LTEA_HepaRG_DDIT3: Life Technologies and Expression Analysis (LTEA) Assay for DNA damage-inducible transcript 3 (DDIT3) using HepaRG (AID 2283488). Put shortly:
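qRT-PCR readout (Fluidigm TaqMan), housekeeping-normalized to ACTB, GAPDH, POLR2A. HepaRG cells, 48 h exposure, 8-point half-log series from 100 uM in 0.5% DMSO, duplicates. Gain or loss of signal fitted against DMSO baseline.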

Read-out in experiment [11]: Early growth response protein 1 (EGR1) transcription factor, EGR1 (gene 1958)
The experiment is described as follows: LTEA_HepaRG_EGR1: Life Technologies and Expression Analysis (LTEA) Assay for Early growth response protein 1 (EGR1) transcription factor using HepaRG (AID 2283490). A digest of the protocol: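 EGR1 transcript levels quantified by qRT-PCR (Fluidigm arrays) against three housekeeping genes after 48 h chemical exposure of HepaRG cells. Eight-point half-log series topping at 100 uM, 0.5% DMSO vehicle, analyzed for gain or loss.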

Read-out in experiment [12]: Ezrin (EZR), EZR (gene 7430)
Put plainly: LTEA_HepaRG_EZR: Life Technologies and Expression Analysis (LTEA) Assay for Ezrin (EZR) using HepaRG (AID 2283491). A digest of the protocol: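 HepaRG, 48 h chemical exposure, 8-pt half-log series from 100 uM, 0.5% DMSO vehicle, duplicates. Read-out: EZR mRNA by TaqMan qRT-PCR (Fluidigm array), housekeeping-normalized; bidirectional curve fit vs DMSO baseline.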

The source made the active and inactive calls. The calls were made as follows: active = hit-call score of the fitted dose curve at least 0.9, where 1 is the maximum; inactive = score below 0.9.

Chain of Cytochrome P450 3A4 (Homo sapiens) (P08684 whole entry, looked up): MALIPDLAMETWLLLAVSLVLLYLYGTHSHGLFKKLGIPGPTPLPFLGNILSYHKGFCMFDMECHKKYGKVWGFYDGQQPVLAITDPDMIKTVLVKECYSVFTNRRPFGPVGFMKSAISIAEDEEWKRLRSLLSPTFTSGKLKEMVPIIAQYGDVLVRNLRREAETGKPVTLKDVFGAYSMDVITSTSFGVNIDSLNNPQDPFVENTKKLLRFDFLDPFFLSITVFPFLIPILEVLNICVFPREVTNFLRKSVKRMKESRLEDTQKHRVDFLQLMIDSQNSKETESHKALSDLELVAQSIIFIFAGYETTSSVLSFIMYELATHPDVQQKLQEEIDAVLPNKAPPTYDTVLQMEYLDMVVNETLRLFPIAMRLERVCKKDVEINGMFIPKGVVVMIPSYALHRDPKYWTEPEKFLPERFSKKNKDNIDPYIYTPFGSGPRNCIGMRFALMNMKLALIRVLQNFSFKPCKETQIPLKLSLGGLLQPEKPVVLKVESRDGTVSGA
Chain of Cytochrome P450 2C19 (Homo sapiens) (P33261 whole entry, looked up): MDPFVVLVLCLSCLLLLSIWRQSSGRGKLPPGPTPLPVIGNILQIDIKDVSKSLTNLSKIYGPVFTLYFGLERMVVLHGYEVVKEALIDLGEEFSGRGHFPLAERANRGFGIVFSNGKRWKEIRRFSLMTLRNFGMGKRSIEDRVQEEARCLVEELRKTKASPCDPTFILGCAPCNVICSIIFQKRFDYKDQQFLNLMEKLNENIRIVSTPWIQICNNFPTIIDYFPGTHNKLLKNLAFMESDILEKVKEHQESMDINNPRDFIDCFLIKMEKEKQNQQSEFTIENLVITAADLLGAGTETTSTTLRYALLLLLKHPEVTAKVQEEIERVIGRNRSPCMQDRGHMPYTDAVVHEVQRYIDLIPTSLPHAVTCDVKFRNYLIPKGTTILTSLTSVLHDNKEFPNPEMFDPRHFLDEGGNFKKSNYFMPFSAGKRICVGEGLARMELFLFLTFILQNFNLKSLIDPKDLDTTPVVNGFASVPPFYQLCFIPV
Chain of Caspase-3 (Homo sapiens) (P42574 whole entry, looked up): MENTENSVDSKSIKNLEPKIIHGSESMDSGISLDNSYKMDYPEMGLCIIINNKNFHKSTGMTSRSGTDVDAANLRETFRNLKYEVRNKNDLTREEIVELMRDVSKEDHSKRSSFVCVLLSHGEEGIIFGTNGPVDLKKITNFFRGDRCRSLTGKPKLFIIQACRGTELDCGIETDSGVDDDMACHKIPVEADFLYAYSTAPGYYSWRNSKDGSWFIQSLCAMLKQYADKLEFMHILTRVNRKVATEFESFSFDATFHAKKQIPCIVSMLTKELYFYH
Chain of Apoptosis regulator Bcl-2 (Homo sapiens) (P10415 whole entry, looked up): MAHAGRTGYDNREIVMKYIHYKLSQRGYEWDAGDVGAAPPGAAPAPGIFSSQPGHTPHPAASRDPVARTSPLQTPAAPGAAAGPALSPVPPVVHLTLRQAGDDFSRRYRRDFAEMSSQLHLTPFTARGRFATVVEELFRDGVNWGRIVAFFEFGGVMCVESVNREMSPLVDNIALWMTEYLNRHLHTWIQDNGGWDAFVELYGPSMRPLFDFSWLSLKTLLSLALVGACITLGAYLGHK

Usually AC50 stands for the concentration giving half of the maximal activity seen. Turning to `c1cc[n+]2c(c1)-c1cccc[n+]1CC2`, the call (with BCL2L11 (gene 10018); in experiment [1]; in experiment [2]; in [3]; with Caspase-3 (Homo sapiens); in experiment [4]) was inactive. The call (in [6]; in [7]; in experiment [8]; in the experiment with CYP2C8 (gene 1558); with CYP2C9 (gene 1559); with CYP2E1 (gene 1571)) was inactive. The call (in the experiment with CYP4A11 (gene 1579); in experiment [9]; in experiment [10]; in experiment [11]; in experiment [12]) was inactive. Further, the AC50 in experiment [5] was 12.4 µM (active).
